A selection: hits, their analogues and other compounds. The true share with any hit is near 8.7%.
Sfp PPTase inh = blocks B. subtilis Sfp PPTase activity. Q9F4F7. Biochemical Sfp PPTase activity, qHTS. Potency, µM, for inactives: largest response in the series, negative = inhibition, hits mostly inhibitors. 310,000 compounds, 3.5% hits. AID 1490;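 also: the enzyme is Sfp with the accession as filed and its product quenches rhodamine fluorescence; 0% = enzyme reaction without inhibitor and -100% = no enzyme wells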
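With Hepes-Na pH 7.6 buffer containing 10 mM MgCl2, Sfp (15 nM) modified BHQ-2-YbbR (12.5 uM) using rhodamine-CoA (5 uM). Two reads 30 minutes apart at 525/598 nm yielded each well's rate.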
G9a block = blocks human histone lysine methyltransferase G9a; Q96KQ7; G9a H3K9 monomethylation, AlphaScreen, 2 h; Potency, µM (highest dose often 102 µM), without a hit: at the highest dose activity, negative = inhibition, usual class: inhibitors; 350,000 compounds, 8.8% hits; AID 504332; also: % is scaled to controls: 0 for no effect and ±100 for the full control effect; nearly all actives have a fitted effect of over 75% in size
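Using a bead-based AlphaScreen, monomethylated H3K9 product from 2 h room-temperature reactions (G9a 20 nM, peptide 500 nM, SAM 20 uM) was detected with 0.5 ug/mL rabbit anti-H3K9me1 antibody.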
HP1b binding inh = inhibitors of HP1-beta chromodomain binding to methylated histone tails; P83916; AlphaScreen HP1-beta / biotin-H3K9me3 peptide binding; Potency, µM (top dose mostly 114 µM), for the others: at the highest dose activity change, negative = inhibition, hits mostly inhibitors; 390,000 compounds, 0.56% hits; also: nearly all actives have a fitted effect of over 70% in size
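HP1-beta protein (50 nM final) preincubated 30 min at room temperature with biotinylated H3(1-18)K9me3 peptide (50 nM) in PBS pH 7.4, 0.01% Tween-20, then compound added for 30 min. AlphaScreen streptavidin donor/nickel chelate acceptor beads (10 ug/mL final), 30 min dark, luminescence read.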
JMJD2A Tudor = blocks the human JMJD2A Tudor domain; O75164; 390,000 compounds, 4.4% hits; AID 504339; Potency, µM (titrated, usually from 114 µM), for the others: top-dose activity change, negative = inhibition, actives largely listed as inhibitors; AlphaScreen JMJD2A-Tudor / H3K4me3 peptide binding; also: % is scaled to controls: 0 for no effect and ±100 for the full control effect; nearly all actives have a fitted effect of over 50% in size
Target sequence (O75164 whole entry, looked up, the tested form may be a part): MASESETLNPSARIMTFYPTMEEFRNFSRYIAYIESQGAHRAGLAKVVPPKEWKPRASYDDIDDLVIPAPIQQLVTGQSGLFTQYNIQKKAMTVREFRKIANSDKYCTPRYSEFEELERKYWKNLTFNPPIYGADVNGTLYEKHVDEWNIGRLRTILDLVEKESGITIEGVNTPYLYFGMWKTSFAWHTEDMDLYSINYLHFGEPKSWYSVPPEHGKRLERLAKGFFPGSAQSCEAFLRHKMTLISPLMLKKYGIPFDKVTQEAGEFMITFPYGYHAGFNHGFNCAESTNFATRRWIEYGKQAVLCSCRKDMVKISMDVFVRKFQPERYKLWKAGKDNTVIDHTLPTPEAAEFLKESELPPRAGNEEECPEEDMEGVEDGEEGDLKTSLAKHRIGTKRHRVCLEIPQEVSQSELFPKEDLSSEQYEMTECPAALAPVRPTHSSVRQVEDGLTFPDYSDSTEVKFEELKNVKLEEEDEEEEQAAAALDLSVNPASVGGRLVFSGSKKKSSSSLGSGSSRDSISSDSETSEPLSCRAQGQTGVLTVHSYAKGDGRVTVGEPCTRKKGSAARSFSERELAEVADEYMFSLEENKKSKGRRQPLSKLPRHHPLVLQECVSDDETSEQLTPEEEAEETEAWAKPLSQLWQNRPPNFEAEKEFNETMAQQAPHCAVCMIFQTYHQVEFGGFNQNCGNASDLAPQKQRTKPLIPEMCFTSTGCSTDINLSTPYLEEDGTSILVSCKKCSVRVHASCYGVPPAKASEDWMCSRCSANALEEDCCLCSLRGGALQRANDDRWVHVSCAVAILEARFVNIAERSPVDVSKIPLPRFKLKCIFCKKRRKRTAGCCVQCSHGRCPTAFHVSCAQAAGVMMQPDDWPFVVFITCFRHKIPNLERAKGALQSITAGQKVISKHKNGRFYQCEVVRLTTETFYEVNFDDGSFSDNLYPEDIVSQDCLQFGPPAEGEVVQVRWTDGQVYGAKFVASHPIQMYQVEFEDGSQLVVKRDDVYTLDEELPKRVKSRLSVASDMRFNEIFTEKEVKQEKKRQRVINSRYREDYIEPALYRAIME
ALOX12 inh = ALOX12 (human) lipoxygenase inhibition; 580,000 compounds, 1.1% hits; AID 1671190; Potency, µM (top dose mostly 108 µM), without a hit: at the highest dose activity change, negative = inhibition, most hits filed as inhibitors; purified 12hLO, xylenol orange hydroperoxide absorbance; also: % is scaled to controls: 0 for no effect and ±100 for the full control effect
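Purified human 12hLO at 150 nM in 25 mM Hepes, 0.01% Triton X-100, pH 7.0, preincubated 15 min at room temperature with compound. Reaction started with 40 uM arachidonic acid, 30 min at room temperature. Hydroperoxide measured by Fe-xylenol orange, 573/405 nm absorbance ratio.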
BAZ2B block = blocks human BAZ2B; Q9UIF8; AlphaScreen BAZ2B-H3K14Ac peptide displacement; Potency, µM (highest dose often 114 µM), for inactives: at the highest dose activity change, negative = inhibition, hits mostly inhibitors; 360,000 compounds, 4.4% hits; also: % is scaled to controls: 0 for no effect and ±100 for the full control effect; nearly all actives have a fitted effect of over 60% in size
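Protein-peptide AlphaScreen: BAZ2B 50 nM, b-H3K14Ac 50 nM, 1x PBS pH 7.4 + 0.01% Tween-20. Preincubation 30 min RT; cpd 30 min RT (top 110 uM); beads 20 min RT, light-protected.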
* hit, by the source's call; ? = inconclusive; . = not tested or not shown; ! = not active in a repeat; [ ] = remark or other dose. Calls follow the shape of the dose curve; as a rule, active = well fitted curve in the direction sought with a large enough effect; inconclusive = small, poorly fitted or top-dose-only effect, or another doubt; inactive = no such curve, though single readings can be large; an effect the other way counts as inactive or inconclusive. Potency is read from the fitted curve at half-maximal effect.

SMILES	Sfp PPTase inh	G9a block	HP1b binding inh	JMJD2A Tudor	ALOX12 inh	BAZ2B block
COc1cc(OC)cc(C(=O)NC(=S)NNC(=O)Cc2cccs2)c1	-14.6%	8.91µM*	17.1%	-15.9%	?	21.9%
O=C(c1cc(-c2ccc(F)cc2)nc2ccccc12)N1CCC(c2nc(C3CCOCC3)no2)C1 (centres undefined)	.	.	.	.	9.0%	.
COc1cccc(CNC(=O)[C@@H]2C[C@@H](O)CN2C2CCN(C(=O)c3ccccc3OC)CC2)c1	.	.	.	.	20.7%	.
O=C1CN(/N=C/c2ccc(-c3ccc([N+](=O)[O-])cc3)o2)C(=O)N1	89.1µM*!	3.9%[59 µM]	.	.	?	.
Cc1ccc(NC(=O)C2=C(c3ccccc3)NC(=S)NC2c2ccc(Cl)cc2)cc1 (centres undefined)	.	.	.	.	35.5µM*	.
O=C(NC1CCCC1)N[C@@H]1C[C@H](Cn2cc(C3CC3)nn2)[C@@H](O)[C@H]1O	.	.	.	.	22.4µM*	.
NC(=O)c1cccnc1N1CCC2(CCCN(Cc3ccccc3F)C2)C1 (centres undefined)	.	.	.	.	-3.6%	.
COCCNC(=O)CCCN1C(=O)COc2ccc(C(=O)COc3ccc(C(C)(C)C)cc3)cc21	.	.	.	.	32.8%	.
CCCCN(C(=O)CCC(=O)O)C1CC(=O)N(c2ccc(OCCC)cc2)C1=O (centres undefined)	12.1%	-1.2%[12.7 µM]	17.5%	1.6%	33.2%	-2.9%
O=Cc1ccc(-c2ccc(F)cc2)o1	8.8%	7.6%	32.8%	-2.8%	-6.0%	-12.0%
C#CCOCCOCCOCCNc1nc(N2CCN(C(=O)C([C@@H](C)CC)n3cc(C(N)Cc4ccc(O)cc4)nn3)CC2)nc(N2CCN(C(=O)[C@H](CCC(=O)O)n3cc(C(N)CC(C)C)nn3)CC2)n1 (some centres undefined)	7.7%	?	52.6%	56.2µM*	-2.2%	50.1µM*
CCN1C(=O)[C@H]2[C@@H](c3ccc(-c4cccc(Cl)c4)c(OC)c3)N3CCC[C@@]3(C(=O)OC)[C@H]2C1=O	.	.	13.0%	-30.1%	50.1µM*	.
CCOc1cccc(/C=N/NC(=O)c2cc(-c3cccn3C)n[nH]2)c1O	3.0%	47.8%[0.501 µM]	?	?	?	50.1µM*
S=C(Nc1ccccc1)Nc1cccc(Cl)c1Cl	-21.0%	.	32.3%	-15.1%	-18.4%	-7.2%
Cn1nc(C(=O)N2CCN(c3cccc(Cl)c3)CC2)c2ccccc2c1=O	.	.	.	.	-46.2%	.
COc1cc(CNc2ccc3[nH]c(=O)[nH]c3c2)ccc1OCc1ccc(F)cc1	-4.8%	?	21.6%	-6.3%	?	-25.6%
CCOC(=O)CSc1nnc(NC(=O)c2cc([N+](=O)[O-])cc([N+](=O)[O-])c2)s1	-5.1%	25.1µM*	31.2%	?	0.1%	-10.0%
CCc1nnc(NS(=O)(=O)c2ccc(NC(=O)/C=C/c3ccc(OC)cc3OC)cc2)s1	6.1%	14.8%[59 µM]	-3.2%	?	?	56.2µM*
COc1ccc(Cn2c3c(c(=O)n2Cc2ccccc2)CCN(CC2CCOC2)C3)cc1 (centres undefined)	.	.	.	.	-24.4%[176 µM]	.
CC(=NNS(=O)(=O)c1ccc([N+](=O)[O-])cc1)c1ccc(C)cc1	.	.	?	-32.2%	?	.
Cc1ccccc1C(=O)N1CCC(C(=O)N2CCN(c3ncccn3)CC2)CC1	.	2.9%[2.33 µM]	17.8%	-15.4%	-41.5%	8.0%
Cc1ccc(F)cc1S(=O)(=O)N1CCn2c(n[nH]c2=O)C1	.	.	.	.	3.3%	.
Cc1cccc(OC(=O)n2c(=S)oc3cc(Cl)ccc32)c1	1.2%	2.82µM*	3.4%	79.4µM*	?	-14.9%
N#Cc1ccc(C(=O)Nc2cc(S(=O)(=O)Nc3ccc(Cl)cc3)ccc2N2CCCCC2)cc1	22.4µM*	7.08µM*	?	?	?	-22.8%
COc1cc(C2CC(=O)N3CN(c4cccc(C)c4)CSC3=C2C#N)ccc1O (centres undefined)	.	.	.	.	2µM*	.
SMILES	Sfp PPTase inh	G9a block	HP1b binding inh	JMJD2A Tudor	ALOX12 inh	BAZ2B block
COCCN1CCc2c(C)nc3c(-c4ccc(OC)c(OC)c4)cnn3c21	-0.2%	79.4µM*	33.7%	-7.1%	0.0%	-5.1%
O=C(NC1CCOC1=O)C1CCCCC1 (centres undefined)	.	.	.	.	4.0%	.
Cc1ccc(CC(=O)Nc2ccc3c(c2)N(C)C(=O)c2ccccc2S3)cc1	.	3.98µM*	?	?	-16.2%	?
CS(=O)(=O)c1ccccc1C(=O)N1CCN(S(=O)(=O)c2ccc(C3CCCCC3)cc2)CC1	.	50.1µM*	7.1%	-31.7%	-6.6%	-32.1%
Cc1ccc(NC2=C/C(=N\S(=O)(=O)c3cccs3)c3ccccc3C2=O)c(C)c1	-7.1%	7.94µM*	5.62µM*	4.47µM*	.	3.55µM*
Cc1ccc(Nc2ccc(N)cc2S(=O)(=O)O)cc1	10.1%	31.6µM*	-0.6%	-31.0%	?	?
COC(=O)Cc1c(C)c2ccc(O)c(C)c2oc1=O	.	.	.	.	-10.1%	.
Cc1nc(NC(=O)c2ccccc2)sc1-c1csc(Nc2ccc(Cl)cc2)n1	12.4%	44.7µM*	.	.	.	-37.7%[57.1 µM]
O=C(Nc1oc2ccccc2c(=O)c1-c1cccc(Cl)c1)c1cccc([N+](=O)[O-])c1	.	.	.	.	-31.2%	.
Cc1ccc(Nc2nc(NC3CCCCCC3)nc3c2cnn3-c2ccccc2)cc1	.	.	.	.	-0.7%	.
Cc1cccc(NC(=O)CSCC(=O)Nc2ccc(S(=O)(=O)N3CCCCC3)cc2)c1	.	31.6µM*	49.0%	-14.1%	?	-2.0%
Cc1ccc(-n2nnnc2SCC(=O)Nc2ccc(N3CCN(C)CC3)cc2)c(C)c1	-6.6%	50.1µM*	54.6%	6.6%	-28.3%	?
CCN1CCCC1CNC(=O)c1ccc(N2CCOCC2)c(NS(=O)(=O)c2ccc(OC)cc2)c1 (centres undefined)	8.8%	50.1µM*	29.9%	-17.2%	-22.9%	-16.3%
CCOC(=O)c1c(C)[nH]c(C)c1S(=O)(=O)N(C)CC(=O)Nc1cccc(C(C)=O)c1	.	.	.	.	-10.4%	.
Cc1ccc(C(=O)CSc2ccc(-c3cccnc3)nn2)cc1	5.7%	-3.8%	44.2%	-21.8%	0.0%	-1.0%
COC(=O)Cn1cc(/C=N/NC(=O)COc2cccc3cccnc23)c2ccccc21	?	?	14.6%	-19.9%	-21.5%	-15.3%
O=C1N/C(=N\S(=O)(=O)Cc2ccccc2)S/C1=C/c1cc([N+](=O)[O-])ccc1O	28.2µM*	39.8µM*	12.7%	-26.5%	-28.7%	-32.4%
O=C(N/N=C/c1ccoc1)c1ccc(Cl)cc1	50.1µM*	44.7µM*	14.5%	-15.8%	-10.2%	-34.7%
COc1cc(C=NO)nc(-c2ccccn2)c1	.	.	39.8%	14.1µM*	5.3%	.
COc1ccc(C(=O)O)c(O)c1OC	9.5%	.	.	.	.	.
O=c1c(O)c(-c2ccccc2)oc2cccc(O)c12	12.4%	.	.	.	.	.
CCC(C)Nc1nc(-c2ccc3c(c2)NC(=O)CO3)cs1 (centres undefined)	?	50.1µM*	-0.9%	?	?	?
COc1ccc(CNC(=O)c2sc(=S)n(-c3ccccc3)c2N)cc1	25.1µM*	.	?	-21.7%	?	-10.6%

Assay outcomes from PubChem BioAssay.
